Calls of active or inactive are those of the source.

The subject of assay [1] is PRMT1 (protein arginine N-methyltransferase 1). The assay can be described thus: PRMT1 binders on small-molecule microarrays, primary screen, biochemical, small-molecule microarray, 635 nm fluorescence (AID 1088).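 Further: binding of Prmt1 protein to compounds spotted on small-molecule microarray slides.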 The note with it: small-molecule microarray binding, higher = more signal.
Assay [2] can be described thus: yeast growth modulation, basal conditions, primary screen, YJM789 clinical isolate, OD600, 24 h (AID 1089).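 Further: growth of clinical yeast isolate S. cerevisiae YJM 789 seeded 1000 cells per well; test concentration not given here.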 The following applies: S. cerevisiae YJM789 growth, higher = more signal, called active from +8 up or from −8 down.
The nature of assay [3]: fission yeast growth modulation, primary screen, strain 972, OD600, 24 h, no modulator (AID 1090).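 Further: basal condition with compound alone and no growth modifier present; test concentration not given here.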 The following applies: S. pombe 972 growth, higher = more signal, called active from +8 up or from −8 down.
Assay [4] can be described thus: S. cerevisiae growth modulation with rapamycin, primary screen, strain BY4716, OD600, 96 h (AID 1091). Further: test concentration not given here. The note with it: higher = more signal, called active from +8 up or from −8 down.
For assay [5], the target named is Torsin-1A-interacting protein 2 (Homo sapiens) (UniProt Q8NFQ8). The assay can be described thus: LULL1 binders on small-molecule microarray, primary screen, cell lysate, human LULL1 lysate, 635/667 nm fluorescence (AID 1092).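 Further: probe is lysate of COS7 cells overexpressing human LULL1; score merges per-feature 667 nm fluorescence with signal-to-noise.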 The note with it: hLULL1 lysate binding, 635 nm fluorescence, higher = more signal.
Assay [6] in a line: E. coli growth modulation, two-sided OD650, primary screen, E. coli filamentation project, strain DRC41, 24 h (AID 1093).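 Further: MC1000 strain lacking acrAB efflux and sulA so SOS filamentation is blocked; test concentration not given here.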 The note with it: OD650, 24 h, higher = more signal, called active from +8 up or from −8 down.
The nature of assay [7]: small-molecule microarray binders of probe aLefty2, primary screen, biochemical, biotinylated probe, 635/667 nm fluorescence (AID 1094).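 Further: score merges spot fluorescence near 667 nm with spot signal-to-noise ratio.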 The note with it: higher = more signal.
Assay [8] relates to Noggin (protein binding on small-molecule microarray). The assay can be described thus: Noggin binders on small-molecule microarray, primary screen, biochemical, 635/667 nm fluorescence (AID 1095).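 Further: score merges 667 nm feature fluorescence with signal to noise over triplicate slides.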 The following applies: 635 nm fluorescence, higher = more signal.
In assay [9] the target is Neurogenic locus notch homolog protein 3 (Homo sapiens) (UniProt Q9UM47). In words: NOTCH3 binders on small-molecule microarray, primary screen, biochemical, 635/667 nm fluorescence (AID 1096). The following applies: NOTCH3 binding, 635 nm fluorescence, higher = more signal.
Assay [10] is described as follows: small-molecule microarray binders of probe aEGFR, primary screen, biochemical, biotinylated probe, 635/667 nm fluorescence (AID 1097).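 Further: probe is a biotinylated anti-EGFR antibody binding compounds printed on slides; score combines fluorescence near 667 nm and signal to noise of each spot.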 The note with it: higher = more signal.
Assay [11] has as its system Plasmodium falciparum Sir2 (PF13_0152, Sir2A). In words: pfSir2 binders on small-molecule microarrays, primary screen, biochemical, small-molecule microarray, 635 nm fluorescence (AID 1098).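 Further: score merges spot fluorescence intensity with its signal-to-noise ratio.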 The following applies: small-molecule microarray binding, fluorescence 635 nm; higher = more signal.
Assay [12] is described as follows: small-molecule microarray binders of probe aDKK1, primary screen, biochemical, biotinylated probe, 635/667 nm fluorescence (AID 1099).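 Further: score merges 667nm spot fluorescence with signal to noise across triplicate slides; reference of the scale not given here.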 The note with it: higher = more signal.
Assay [13] is described as follows: small-molecule microarray binders of probe aCHRDL2, primary screen, biochemical, biotinylated probe, 635/667 nm fluorescence (AID 1100). The note with it: higher = more signal.
The nature of assay [14]: splicing luciferase reporter signal modulators, primary screen, spliceosome inhibition project, cell-based, HEK293, splice +/- reporter (AID 1101).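 Further: HEK293 cells carrying a splicing-competent luciferase reporter gene; test concentration not given here.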 The note with it: luminescence, 24 h, higher = more signal, called active from +8 up or from −8 down.
The target of assay [15] is Fibroblast growth factor 10 (Homo sapiens) (UniProt O15520). In words: FGF10 binders on small-molecule microarrays, primary screen, biochemical, small-molecule microarray, 635 nm fluorescence (AID 1102). The following applies: FGF10 binding, fluorescence 635 nm, higher = more signal.
Assay [16] concerns glycogen synthase kinase-3 (GSK3A per assay name; protocol says GSK3B). The assay can be described thus: GSK3 binders on small-molecule microarrays, primary screen, biochemical, small-molecule microarray, 635 nm fluorescence, GSK3A (AID 1103). Further: the record names both GSK3A and GSK3B. The following applies: small-molecule microarray binding, fluorescence 635 nm; higher = more signal.
The target of assay [17] is Epidermal growth factor receptor (Homo sapiens) (UniProt P00533). In words: EGFR binders on small-molecule microarrays, primary screen, biochemical, small-molecule microarray, 635 nm fluorescence (AID 1104).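 Further: score merges 667 nm emission intensity with spot signal to noise over triplicate slides.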 The following applies: EGFR binding, higher = more signal.
The target of assay [18] is Follistatin-related protein 3 (Homo sapiens) (UniProt O95633). The assay can be described thus: FSTL3 binders on small-molecule microarrays, primary screen, biochemical, small-molecule microarray, 635 nm fluorescence (AID 1105).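 Further: score merges emission near 667 nm and signal to noise per printed spot across three slides.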 The note with it: FSTL3 binding, higher = more signal.
Assay [19] has as its target Dickkopf-related protein 1 (Homo sapiens) (UniProt O94907). In words: DKK1 binders on small-molecule microarrays, primary screen, biochemical, small-molecule microarray, 635 nm fluorescence scan (AID 1106).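 Further: score merges emission near 667 nm with signal to noise over three replicate slides.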 The note with it: DKK1 binding, higher = more signal.
Assay [20] relates to Inhibin beta A chain (activin A). In words: INHBA (activin A) binders on microarrays, primary screen, biochemical, small-molecule microarray, 635 nm fluorescence scan (AID 1107).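 Further: mouse activin A protein probed at 4.33 µg/mL on printed slides; score merges bound-protein fluorescence near 667 nm with spot signal-to-noise.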 The following applies: small-molecule microarray binding, higher = more signal.

Chain of Follistatin-related protein 3 (Homo sapiens) (O95633 whole entry, looked up): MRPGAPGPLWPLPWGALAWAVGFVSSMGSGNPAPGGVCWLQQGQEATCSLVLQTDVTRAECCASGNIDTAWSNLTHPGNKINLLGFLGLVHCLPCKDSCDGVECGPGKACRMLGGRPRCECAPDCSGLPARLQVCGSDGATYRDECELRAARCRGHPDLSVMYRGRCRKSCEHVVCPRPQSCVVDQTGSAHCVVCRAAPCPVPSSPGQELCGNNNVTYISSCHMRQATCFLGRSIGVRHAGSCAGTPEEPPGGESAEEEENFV
Chain of Neurogenic locus notch homolog protein 3 (Homo sapiens) (Q9UM47 whole entry, looked up): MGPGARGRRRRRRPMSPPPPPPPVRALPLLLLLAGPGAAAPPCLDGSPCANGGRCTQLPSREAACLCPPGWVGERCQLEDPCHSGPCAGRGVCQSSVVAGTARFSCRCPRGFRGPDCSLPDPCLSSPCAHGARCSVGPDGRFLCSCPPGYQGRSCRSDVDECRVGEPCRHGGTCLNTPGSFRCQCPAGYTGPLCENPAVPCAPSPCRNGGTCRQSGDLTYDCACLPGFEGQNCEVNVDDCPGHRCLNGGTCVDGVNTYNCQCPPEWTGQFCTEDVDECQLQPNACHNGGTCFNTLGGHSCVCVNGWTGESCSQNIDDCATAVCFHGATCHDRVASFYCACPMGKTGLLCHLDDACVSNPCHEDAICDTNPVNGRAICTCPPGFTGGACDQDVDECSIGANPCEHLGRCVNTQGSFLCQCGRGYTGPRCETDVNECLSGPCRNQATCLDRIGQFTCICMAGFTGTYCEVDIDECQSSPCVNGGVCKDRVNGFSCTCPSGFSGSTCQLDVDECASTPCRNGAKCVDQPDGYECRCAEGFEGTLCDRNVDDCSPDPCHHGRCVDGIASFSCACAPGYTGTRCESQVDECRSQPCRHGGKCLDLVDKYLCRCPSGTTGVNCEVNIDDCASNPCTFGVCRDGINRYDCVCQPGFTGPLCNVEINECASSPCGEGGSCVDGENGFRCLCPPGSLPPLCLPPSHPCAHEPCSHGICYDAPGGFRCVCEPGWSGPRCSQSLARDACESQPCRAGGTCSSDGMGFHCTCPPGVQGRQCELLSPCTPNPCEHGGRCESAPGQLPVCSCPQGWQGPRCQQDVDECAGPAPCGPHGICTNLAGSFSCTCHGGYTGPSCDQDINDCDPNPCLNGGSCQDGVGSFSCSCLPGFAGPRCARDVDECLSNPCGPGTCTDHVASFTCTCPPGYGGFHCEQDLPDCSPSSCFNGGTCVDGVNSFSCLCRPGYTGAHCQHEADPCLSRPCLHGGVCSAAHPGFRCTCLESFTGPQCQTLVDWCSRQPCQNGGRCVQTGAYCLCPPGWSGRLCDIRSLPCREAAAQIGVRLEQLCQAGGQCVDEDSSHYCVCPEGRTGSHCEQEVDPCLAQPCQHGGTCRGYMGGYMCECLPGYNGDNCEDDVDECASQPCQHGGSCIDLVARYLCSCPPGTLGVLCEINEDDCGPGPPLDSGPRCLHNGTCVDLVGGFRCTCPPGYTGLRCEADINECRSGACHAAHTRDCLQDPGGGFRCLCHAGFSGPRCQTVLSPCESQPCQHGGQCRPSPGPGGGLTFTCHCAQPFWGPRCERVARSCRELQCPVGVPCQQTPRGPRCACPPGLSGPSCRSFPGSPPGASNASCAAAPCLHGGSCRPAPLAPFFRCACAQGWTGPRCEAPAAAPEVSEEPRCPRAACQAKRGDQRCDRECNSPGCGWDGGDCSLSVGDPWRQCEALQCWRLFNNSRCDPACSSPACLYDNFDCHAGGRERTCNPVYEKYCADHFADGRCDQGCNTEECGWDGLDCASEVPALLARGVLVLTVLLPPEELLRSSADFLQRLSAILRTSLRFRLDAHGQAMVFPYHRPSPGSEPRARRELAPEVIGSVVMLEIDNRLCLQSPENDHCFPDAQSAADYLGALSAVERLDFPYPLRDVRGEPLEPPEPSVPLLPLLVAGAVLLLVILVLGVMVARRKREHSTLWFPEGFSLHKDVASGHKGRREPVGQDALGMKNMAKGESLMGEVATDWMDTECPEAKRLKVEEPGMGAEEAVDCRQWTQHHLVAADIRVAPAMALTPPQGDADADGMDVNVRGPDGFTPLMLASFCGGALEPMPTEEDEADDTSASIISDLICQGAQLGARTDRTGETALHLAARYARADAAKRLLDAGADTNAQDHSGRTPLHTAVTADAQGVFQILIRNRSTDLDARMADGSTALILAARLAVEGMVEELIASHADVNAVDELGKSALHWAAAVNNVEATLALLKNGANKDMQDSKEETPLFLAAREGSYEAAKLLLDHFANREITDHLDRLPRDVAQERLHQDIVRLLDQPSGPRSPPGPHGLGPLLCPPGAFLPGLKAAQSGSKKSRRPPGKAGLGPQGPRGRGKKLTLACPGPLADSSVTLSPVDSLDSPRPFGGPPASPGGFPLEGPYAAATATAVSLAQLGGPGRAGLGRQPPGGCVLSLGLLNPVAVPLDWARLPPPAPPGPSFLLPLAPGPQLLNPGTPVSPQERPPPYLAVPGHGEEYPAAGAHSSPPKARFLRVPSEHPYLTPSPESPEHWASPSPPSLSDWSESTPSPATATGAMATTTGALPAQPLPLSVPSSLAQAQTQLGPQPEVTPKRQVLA
Chain of Dickkopf-related protein 1 (Homo sapiens) (O94907 whole entry, looked up): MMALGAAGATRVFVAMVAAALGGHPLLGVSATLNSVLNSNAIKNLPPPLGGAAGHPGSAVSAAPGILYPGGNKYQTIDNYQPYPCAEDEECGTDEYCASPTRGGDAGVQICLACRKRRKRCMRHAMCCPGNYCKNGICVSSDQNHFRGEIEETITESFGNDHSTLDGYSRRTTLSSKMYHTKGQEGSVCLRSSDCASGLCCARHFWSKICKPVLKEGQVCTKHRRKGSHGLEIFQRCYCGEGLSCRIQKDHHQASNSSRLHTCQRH
Chain of Epidermal growth factor receptor (Homo sapiens) (P00533 whole entry, looked up): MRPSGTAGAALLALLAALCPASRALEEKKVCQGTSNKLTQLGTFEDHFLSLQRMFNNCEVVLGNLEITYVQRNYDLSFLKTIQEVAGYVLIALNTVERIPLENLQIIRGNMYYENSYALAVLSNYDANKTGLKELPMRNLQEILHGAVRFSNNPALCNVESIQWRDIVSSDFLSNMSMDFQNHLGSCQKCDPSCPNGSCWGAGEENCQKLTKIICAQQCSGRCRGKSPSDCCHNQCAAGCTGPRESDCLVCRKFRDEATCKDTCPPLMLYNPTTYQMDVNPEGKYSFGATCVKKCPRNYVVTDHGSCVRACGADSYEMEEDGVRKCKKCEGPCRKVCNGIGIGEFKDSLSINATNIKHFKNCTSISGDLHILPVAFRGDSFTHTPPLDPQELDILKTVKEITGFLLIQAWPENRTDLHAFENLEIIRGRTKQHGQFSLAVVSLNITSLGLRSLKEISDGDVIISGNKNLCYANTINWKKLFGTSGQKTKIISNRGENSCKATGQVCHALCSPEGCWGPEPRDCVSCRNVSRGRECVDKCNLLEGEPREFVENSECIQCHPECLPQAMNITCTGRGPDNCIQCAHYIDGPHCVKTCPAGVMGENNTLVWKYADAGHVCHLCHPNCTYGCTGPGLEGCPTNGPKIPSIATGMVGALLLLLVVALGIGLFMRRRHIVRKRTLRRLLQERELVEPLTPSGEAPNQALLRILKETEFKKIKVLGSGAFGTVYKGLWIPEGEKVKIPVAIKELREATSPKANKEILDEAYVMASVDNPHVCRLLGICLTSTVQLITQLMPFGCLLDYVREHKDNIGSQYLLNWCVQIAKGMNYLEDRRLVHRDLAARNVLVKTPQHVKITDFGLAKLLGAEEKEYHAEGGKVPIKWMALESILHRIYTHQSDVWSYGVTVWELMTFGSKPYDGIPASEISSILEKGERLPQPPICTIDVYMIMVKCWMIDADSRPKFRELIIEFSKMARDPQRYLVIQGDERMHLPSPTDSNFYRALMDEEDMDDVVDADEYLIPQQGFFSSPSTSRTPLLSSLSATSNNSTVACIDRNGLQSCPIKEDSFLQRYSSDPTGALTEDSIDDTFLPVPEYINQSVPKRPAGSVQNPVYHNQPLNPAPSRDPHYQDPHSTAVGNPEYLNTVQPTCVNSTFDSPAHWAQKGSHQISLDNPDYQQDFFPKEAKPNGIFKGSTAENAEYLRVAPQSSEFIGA
Chain of Fibroblast growth factor 10 (Homo sapiens) (O15520 whole entry, looked up): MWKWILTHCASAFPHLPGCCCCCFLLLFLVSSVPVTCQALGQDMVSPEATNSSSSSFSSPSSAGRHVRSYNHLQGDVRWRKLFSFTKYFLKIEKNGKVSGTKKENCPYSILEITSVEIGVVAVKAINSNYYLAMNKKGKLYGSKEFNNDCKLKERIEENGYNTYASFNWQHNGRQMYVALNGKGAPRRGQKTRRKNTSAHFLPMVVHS
Chain of Torsin-1A-interacting protein 2 (Homo sapiens) (Q8NFQ8 whole entry, looked up): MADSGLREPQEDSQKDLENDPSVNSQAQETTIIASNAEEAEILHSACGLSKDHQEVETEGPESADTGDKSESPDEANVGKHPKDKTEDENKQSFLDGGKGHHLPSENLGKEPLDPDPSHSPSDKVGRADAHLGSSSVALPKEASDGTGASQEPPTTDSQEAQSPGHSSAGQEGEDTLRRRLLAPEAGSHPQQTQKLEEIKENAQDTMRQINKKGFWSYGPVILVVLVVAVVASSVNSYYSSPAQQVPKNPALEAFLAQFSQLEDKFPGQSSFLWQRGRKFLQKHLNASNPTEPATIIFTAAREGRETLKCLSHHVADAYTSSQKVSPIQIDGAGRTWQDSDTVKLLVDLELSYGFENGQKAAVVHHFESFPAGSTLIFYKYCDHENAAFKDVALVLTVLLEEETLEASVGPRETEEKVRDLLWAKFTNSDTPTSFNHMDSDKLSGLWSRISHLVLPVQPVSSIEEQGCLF

For `O=C1C[C@@H](O)[C@@H](O)[C@@H]2[C@@H]3C(=O)N(c4cccc(Oc5ccccc5)c4)C(=O)[C@@H]3CC[C@H]12`, the composite z-score is -0.129 in assay [1]; 0.685 in assay [5]; -0.156 in assay [7]; 0.292 in assay [8]; 1.02 in assay [9]; -0.145 in [10]. For the same molecule, the composite z-score in [11] was 0.326; in assay [12] it was -0.18; in [13], -0.709; in assay [15] it was 0.595; in assay [16], 0.572; in [17] it was 0.573. In addition, the composite z-score is 0.814 in assay [18], 0.846 in assay [19] and -0.173 in [20]. Also, the z-score in assay [2] was 0.157 (inactive); in assay [3] it was 0.462 (inactive); in assay [4], 0.469 (inactive); in [6], 0.378 (inactive); in assay [14] it was 0.218 (inactive).

Take `CC(C)CON=C1C[C@@H](O)[C@@H](O)[C@@H]2[C@@H]3C(=O)N(C4CCCCC4)C(=O)[C@@H]3CC[C@@H]12`: the composite z-score was -0.0785 in assay [1]; 1.64 in assay [5]; -0.302 in assay [7]; 0.0295 in [8]; -0.519 in assay [9]; -0.154 in assay [10]. Further, the composite z-score was 1.17 in [11]; -0.22 in assay [12]; -0.198 in assay [13]; -0.0852 in assay [15]; -0.925 in assay [16]; -0.305 in assay [17]. The composite z-score in assay [18] is -0.504; in [19] it was -0.607; in assay [20], -0.164. The z-score in [2] was 0.4 (inactive); in [3], -0.513 (inactive); in [4], 0.423 (inactive); in assay [6] it was -0.233 (inactive); in [14], 0.353 (inactive).

Consider `CCCCc1nc2c(c3c1C[C@H](C)OC3)CN(CCOc1ccccc1)CC2`, for which the composite z-score in assay [1] was 1.44; in assay [5] it was 1.62; in assay [7] it was -0.005; in [8] it was 0.339; in assay [9], 0.732; in assay [10] it was 0.219. Also, the composite z-score is 0.489 in assay [11]; 0.107 in assay [12]; -0.277 in assay [13]; 0.632 in assay [15]; 0.427 in assay [16]; 0.681 in assay [17]. The composite z-score worked out at 1.27 in [18], 0.302 in [19] and 0.765 in assay [20]. Further, the z-score was -2.26 (inactive) in [2]; -4.02 (inactive) in assay [3]; 0.574 (inactive) in assay [4]; 0.976 (inactive) in [6]; -1.21 (inactive) in [14].

Turning to `COC(=O)CC=C[C@@H](C)[C@@H](C=NO[C@@H]1O[C@H](COC(C)=O)[C@@H](OC(C)=O)[C@H](OC(C)=O)[C@H]1OC(C)=O)NS(=O)(=O)c1ccc(C)cc1`, the composite z-score was 1.41 in [1]; -0.147 in assay [5]; -0.134 in [7]; 0.521 in assay [8]; 0.545 in [9]; -0.152 in assay [10]. Moreover, the composite z-score in assay [11] was -0.119; in assay [12] it was -0.268; in assay [13] it was -0.645; in assay [15] it was 0.626; in [16] it was -0.448; in assay [17] it was 0.504. Further, the composite z-score in [18] is -0.212; in assay [19] it was 0.833; in [20], -1.58. Also, the z-score was 0.0457 (inactive) in assay [2]; -0.23 (inactive) in assay [3]; -0.615 (inactive) in assay [4]; -1.32 (inactive) in [6]; -0.15 (inactive) in [14].

For `CC1O[C@H]2C3=C(C(=O)[C@@H]4O[C@@H]4[C@H]3O)[C@@H]1C1[C@@H](C)OC=C3[C@H](O)C4O[C@@H]4C(=NOCc4ccccc4)[C@]312` (stereo not given in full), the composite z-score was -0.543 in assay [1]; 0.578 in assay [5]; -0.192 in [7]; 0.521 in [8]; -0.128 in assay [9]; -0.148 in assay [10]. For the same molecule, the composite z-score was 0.0395 in [11]; -0.129 in [12]; -0.326 in assay [13]; 0.0791 in assay [15]; -0.14 in [16]; 0.191 in [17]. Further, the composite z-score in assay [18] was -0.3; in assay [19], 0.155; in [20], 0.121. In addition, the z-score in assay [2] was 0.247 (inactive); in assay [3], -0.602 (inactive); in assay [4] it was 0.089 (inactive); in assay [6], -0.42 (inactive); in assay [14], -0.469 (inactive).
